Shown are actives, neighbours in structure and some others; about 3.2% of the full set was active somewhere.
USP2a block – blocks human ubiquitin-specific protease USP2a; Potency, µM (highest dose often 38.3 µM), inactives show at the top dose activity change, negative = inhibition, usual class: inhibitors; 330,000 compounds, 0.01% hits; USP2 core, Ub-CHOP2 coupled fluorogenic reporter, 485/531;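 note: potency is the fitted concentration of half-maximal effect; plate controls were DMSO wells for no effect and full inhibition by NEM control for full effect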
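USP2 core (10nM final) preincubated 30min RT with compound in 20mM Tris-HCl pH 8.0, 2mM CaCl2, 2mM beta-mercaptoethanol, 0.05% CHAPS; 25nM Ub-CHOP2 plus 25nM reporter substrate added, fluorescence (Ex485/Em531) read after 60min.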
Coupling enz – coupling enzyme interference in Giardia aldolase counter-screen; coupling enzyme system counterscreen, AmpLite Red fluorescence; activity change, negative = inhibition, % at 58.2 µM, hits read low; 290,000 compounds, 0.67% hits; in the data active = activity change below about -30%
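Fluorescence at 525 nm excitation and 598 nm emission measured inhibition of the coupled detection system without aldolase. Compounds (at 57.5 uM final) were preincubated 10 min at room temperature with coupling enzyme reagent before a 20 min substrate/AmpLite Red step.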
PLK1 PBD inh – inhibitors of human PLK1 polo-box domain binding | 360,000 compounds, 2.8% hits | Potency, µM, without a hit: max response, negative = inhibition, usual class: inhibitors | Plk1 PBD binding of FITC phosphopeptide, fluorescence polarization | P53350; note: potency is the fitted concentration of half-maximal effect; series mostly up to about 57 µM; nearly all actives have a fitted effect of over 65% in size
USP1-UAF1 inh – USP1/UAF1 (human) deubiquitinase inhibition. 390,000 compounds, 0.23% hits. O94782. Potency, µM (top dose mostly 57.1 µM), for the others: at the top dose activity change, negative = inhibition, most hits filed as inhibitors. recombinant USP1/UAF1, Ub-Rhodamine cleavage fluorescence; note: potency is the fitted concentration of half-maximal effect; nearly all actives have a fitted effect of over 60% in size
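1 nM enzyme complex + cpd, 15 min RT; start with Ub-Rho 150nM final; kinetic fluorescence ex 480/em 540, 6 reads q60 s. Buffer 50mM HEPES pH 7.8, 0.5mM EDTA, 0.1 mg/ml BSA, 1mM TCEP, 0.01% Tween-20.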
VDR inh – blocks the human vitamin D receptor | P11473 | VDR-SRC2-3 peptide fluorescence polarization, 2 h | Potency, µM, for the others: max response, negative = inhibition, most hits filed as inhibitors | 400,000 compounds, 0.93% hits | AID 504847; note: potency is the fitted concentration of half-maximal effect
Target sequence (P11473 whole entry, looked up): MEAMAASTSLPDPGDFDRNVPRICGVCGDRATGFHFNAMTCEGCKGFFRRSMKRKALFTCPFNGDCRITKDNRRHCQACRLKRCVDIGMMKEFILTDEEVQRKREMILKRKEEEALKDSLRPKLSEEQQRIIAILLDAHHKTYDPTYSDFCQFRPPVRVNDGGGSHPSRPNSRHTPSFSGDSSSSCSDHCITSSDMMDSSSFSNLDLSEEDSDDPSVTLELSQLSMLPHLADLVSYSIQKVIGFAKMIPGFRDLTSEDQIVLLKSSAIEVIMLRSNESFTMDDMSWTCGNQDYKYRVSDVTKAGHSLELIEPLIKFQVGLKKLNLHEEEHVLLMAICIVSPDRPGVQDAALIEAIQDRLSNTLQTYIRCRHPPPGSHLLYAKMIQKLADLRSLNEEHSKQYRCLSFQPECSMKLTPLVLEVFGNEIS
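VDR–SRC2-3 interaction, FP format. Cmpds 23 nl via pintool, brief spin, 2 h ambient incubation.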
GALK inhibitor – galactokinase (human) inhibition | P51570 | Purified GALK, Kinase-Glo residual ATP luminescence | Potency, µM (doses to about 57.5 µM), for the others: at the highest dose activity change, negative = inhibition, usual class: inhibitors | 270,000 compounds, 0.007% hits | AID 1868; note: potency is the fitted concentration of half-maximal effect
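Human GALK (5 nM) with 35 uM ATP and 100 uM galactose in 20 mM HEPES pH 8.0, 5 mM MgCl2, 60 mM NaCl, 1 mM DTT, 0.01% BSA. After 1 h at room temperature, leftover ATP was read by Kinase-Glo Plus luminescence.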
The depositor's hits bear a star; ? = inconclusive; . = no result given. Unless noted, calls come from the whole dose curve; as a rule, active = well fitted curve in the direction sought with a large enough effect; inconclusive = small, poorly fitted or top-dose-only effect, or another doubt; inactive = no such curve, though single readings can be large; an effect the other way counts as inactive or inconclusive. Unless noted, % is set by controls: 0 for no effect and ±100 for the full control effect.

SMILES	USP2a block	Coupling enz	PLK1 PBD inh	USP1-UAF1 inh	VDR inh	GALK inhibitor
CC(C)Cn1c(N)c(S(=O)(=O)c2cccs2)c2nc3ccccc3nc21	0%	-31*	-21%	-5%	-6%	-4%
Cc1cn(CC(=O)NCCNc2ccc([N+](=O)[O-])cn2)c(=O)[nH]c1=O	.	.	-14%	-18%	1%	.
COc1ccc(C(=O)NC(=S)N2CCC(C)CC2)cc1Br	0%	.	-3%	-17%	-3%	-7%
C=CCc1ccccc1OCCSc1nc(-c2ccc(C(C)(C)C)cc2)nc2cc(=O)[nH]n12	.	.	.	-7%	5%	.
S=C(c1c[nH]c2ccccc12)N1CCOCC1	-1%	11	15µM*	-3%	-1%	1%
Cc1ccc(N2C(=O)CC(Sc3ncn[nH]3)C2=O)cc1C (centres undefined)	-9%	2	30µM*	-22%	-1%	-2%
COc1ccc(NC(=O)Cc2c(Cl)cccc2Cl)cn1	2%	-8	-5%	-15%	-17%	3%
Cc1sc2nc(SCC(=O)Nc3ccc(S(N)(=O)=O)cc3)[nH]c(=O)c2c1C	1%	1	-13%	-23%	3%	2%
COc1ccc(C2CC(=O)Nc3c2c(=O)nc2c(C)cccn32)cc1 (centres undefined)	.	.	.	-27%	8%	.
O=[N+]([O-])c1ccc2[nH]c(=S)[nH]c2c1	.	.	27µM*	?	-9%	.
COc1ccc(/C=N\NC(=O)C2C(=O)NCC2c2ccccc2)cc1O (centres undefined)	-1%	-2	3µM*	-13%	?	-1%
CCOC(=O)c1csc(N)n1	0%	0	-20%	-18%	-10%	2%
O=C(CN(CC(=O)N1CCOCC1)S(=O)(=O)c1ccc(Br)s1)N1CCOCC1	.	.	24µM*	-8%	-22%	.
COc1ccc(NC(=O)c2cc(CN3C(=O)c4ccccc4C3=O)ccc2OC)cn1	2%	-27	27µM*	-12%	-12%	7%
Cc1ccccc1NC(=O)c1ccc([N+](=O)[O-])o1	1%	-1	-10%	-7%	12%	4%
O=C(NC(=S)Nc1ccc(N2CCOCC2)cc1)c1ccc2c(c1)OCCO2	2%	2	8.4µM*	-22%	?	0%
C#CCOCCOCCOCCNc1nc(N2CCN(C(=O)[C@H](Cc3cc4ccccc4[nH]3)n3cc([C@@H](N)C(C)CC)nn3)CC2)nc(N2CCN(C(=O)[C@H](Cc3cc4ccccc4[nH]3)n3cc([C@@H](N)CC(C)C)nn3)CC2)n1 (some centres undefined)	-9%	0	.	.	.	0%
Cc1nnc(SCC(=O)c2c(N)n(C)c(=O)n(C)c2=O)[nH]c1=O	1%	2	24µM*	-2%	-15%	1%
O=C(NNC(=S)NC(=O)c1ccccc1Cl)c1cccc([N+](=O)[O-])c1	2%	-2	-13%	-10%	-25%	-3%
O=C(Nc1ccccc1)c1ccccc1N=Cc1ccccc1O	2%	3	-8%	-10%	-5%	.
O=[N+]([O-])c1ccc(NC(=S)N/C(=N/CS(=O)(=O)c2ccccc2)c2ccccc2)cc1	-1%	1	19µM*	-18%	-3%	3%
COc1ccc(-c2cn(-c3ccc(C)c(Cl)c3)c(=S)[nH]2)cc1OC	1%	0	27µM*	-5%	22%	0%
COc1ccc(NC(=S)NCCc2ccccc2)c(C)c1	1%	2	-4%	-17%	1%	3%
CCOc1ccccc1NC(=O)C1(S(=O)(=O)c2ccc(Cl)cc2)CC1	-2%	-5	-12%	-25%	-1%	-3%
O=C(c1cc2ccccc2o1)c1cccs1	0%	1	24µM*	-5%	-9%	0%
SMILES	USP2a block	Coupling enz	PLK1 PBD inh	USP1-UAF1 inh	VDR inh	GALK inhibitor
O=C(NCc1cccs1)c1cccn2c(=O)c3sccc3nc12	7%	5	-2%	-19%	20%	-3%
CCOC(=O)N1CCN(C(=O)C2CCN(S(=O)(=O)c3ccc(NC(C)=O)cc3)CC2)CC1	1%	.	-5%	-18%	-3%	-4%
O=C(/C(=N/N=C/c1ccc(O)c(O)c1O)c1ccccc1)c1ccccc1	?	-40*	7.5µM*	?	-12%	0%
COc1ccc(C(=O)c2ncc(C(F)(F)F)cc2Cl)cc1	0%	0	24µM*	-12%	?	2%
COc1cnc(-c2ccccn2)nc1Oc1ccccc1Cl	-1%	-3	3%	-6%	3%	0%
O=C1C=CC(=C(c2ccc(O)cc2)c2ccc(O)cc2)C=C1	4%	8	5%	-12%	50µM*	.
CC(=O)Nc1sc(NC(=O)c2ccccc2)nc1-c1cccs1	0%	2	-5%	-7%	-10%	10%
O=C(O)CN1C(=O)/C(=C/c2ccc(SCc3ccccc3)o2)SC1=S	?	-55*	10%	?	?	-3%
COc1ccccc1NS(=O)(=O)c1ccc(O)cc1	2%	4	3.4µM*	-9%	-17%	1%
O=[N+]([O-])c1cc([N+](=O)[O-])c(Oc2cc(F)cc(F)c2)cc1NN1CCCCC1	-4%	.	27µM*	-14%	-28%	.
CCN(CC(=O)c1c(N)n(C)c(=O)n(C)c1=O)c1cccc2ccccc12	3%	-43*	-1%	-17%	-14%	0%
CC(=O)N1CCc2[nH]c3ccccc3c2C1	0%	2	-11%	-2%	15%	2%
Cc1ccc2nc(NCCNC(=O)c3ccccc3)c(C#N)cc2c1	-1%	3	-21%	-4%	-14%	2%
Cc1occc1C(=O)NNC(=O)Nc1ccc(Cl)c(Cl)c1	-1%	-1	6.7µM*	-4%	?	0%
COc1ccc([C@H]2Oc3cc(O)cc(O)c3C(=O)C2[C@@H]2C(=O)c3c(O)cc(O)cc3O[C@@H]2c2ccc(OC)cc2)cc1 (some centres undefined)	-1%	-1	-9%	-25%	-10%	-11%
Cc1cccc(Nc2nc(-c3ccc(O)c(O)c3)cs2)n1	-1%	-6	-2%	-8%	-14%	-4%
COc1cc(/C=C/C(=O)O)cc(S(=O)(=O)N2CCCc3ccccc32)c1OC	3%	-8	27µM*	-13%	?	-2%
NS(=O)(=O)c1ccc(NC(=O)c2c(F)cccc2Cl)cc1	0%	-1	0%	-15%	-27%	1%
O=S(=O)(c1cccc(S(=O)(=O)N2CCC(Cc3ccccc3)CC2)c1)N1CCOCC1	-2%	0	27µM*	-9%	4%	1%
COc1ccccc1Cc1c(-c2ccc(C#N)cc2)nc2c(C)cc(Br)cn12	.	.	-9%	.	.	.
Cc1cc(C)c(/C=C(\C#N)C(N)=S)c(C)c1	-6%	2	-6%	-27%	-25%	.
